# Experimental data reported in PubChem BioAssay.
# For some of these results: Measured potencies and affinities stand elsewhere. Active and inactive are the calls of the source.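 The calls were made as follows, unless noted: active = compound raising the membrane signal above positive-control mean plus 3 SD in both repeats, and a primary screen hit; inactive = the rest.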
# What was measured:
# [1] = tested on: TRPC4 beta (transient receptor potential cation channel C4), mouse; assay: TRPC4 cation channel opening, retest – cell-based, Fluo4 calcium, HEK293 TRPC4beta/mu-opioid, duplicates, 10 µM, confirmation (AID 2426;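 active = fluorescence ratio normalized to control raised more than 50% in primary screen plus both repeat runs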;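 as to activation: percent rise of integrated ratio over buffer wells lacking compound which define 0%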); settings: Fluo4 calcium fluorescence, at 10 µM; hits give high values
# [2] = tested on: transient receptor potential cation channel C4 beta (TRPC4), mouse; assay: TRPC4 cation channel opening, second retest – cell-based, second round, Fluo4, HEK293 TRPC4beta/mu-opioid, 1 µM, confirmation (AID 2461;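 active = primary screen active and over 50% activation in each of two duplicate runs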); settings: Fluo4 calcium fluorescence, at 1 µM; hits give high values
# [3] = tested on: TRPC4 (transient receptor potential cation channel C4 beta), mouse; assay: potentiation of DAMGO EC20 TRPC4 response – cell-based, second round, Fluo-4, HEK293 TRPC4beta/mu-opioid, 1 µM, confirmation (AID 2554;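 active = primary screen hit whose fluorescence ratio, in both repeats, exceeds the weak agonist control mean by 3 SD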); settings: DAMGO EC20, Fluo-4 calcium flux, at 1 µM; hits give high values
# [4] = tested on: TRPC4 beta (transient receptor potential cation channel C4), mouse; assay: potentiation of DAMGO EC20 TRPC4 response – cell-based, Fluo-4, HEK293 TRPC4beta/mu-opioid, confirmation (AID 2555;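 active = primary screen hit whose calcium fluorescence ratio, in both repeats, exceeds the weak agonist control mean by 3 SD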); settings: DAMGO EC20, Fluo-4 calcium flux, at 10 µM; hits give high values
# [5] = biological target: Short transient receptor potential channel 4 (Mus musculus) (UniProt Q9QUQ5); assay: blockers of DAMGO-evoked TRPC4 calcium flux – cell-based, Fluo4, HEK293 TRPC4beta/mu-opioid, confirmation (AID 2636;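 active = calcium signal cut by more than 3 SD below the full-agonist control yet still positive, in both repeats and the earlier primary screen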); settings: at 10 µM; hits give high values
# Chain of Short transient receptor potential channel 4 (Mus musculus) (Q9QUQ5 whole entry, looked up): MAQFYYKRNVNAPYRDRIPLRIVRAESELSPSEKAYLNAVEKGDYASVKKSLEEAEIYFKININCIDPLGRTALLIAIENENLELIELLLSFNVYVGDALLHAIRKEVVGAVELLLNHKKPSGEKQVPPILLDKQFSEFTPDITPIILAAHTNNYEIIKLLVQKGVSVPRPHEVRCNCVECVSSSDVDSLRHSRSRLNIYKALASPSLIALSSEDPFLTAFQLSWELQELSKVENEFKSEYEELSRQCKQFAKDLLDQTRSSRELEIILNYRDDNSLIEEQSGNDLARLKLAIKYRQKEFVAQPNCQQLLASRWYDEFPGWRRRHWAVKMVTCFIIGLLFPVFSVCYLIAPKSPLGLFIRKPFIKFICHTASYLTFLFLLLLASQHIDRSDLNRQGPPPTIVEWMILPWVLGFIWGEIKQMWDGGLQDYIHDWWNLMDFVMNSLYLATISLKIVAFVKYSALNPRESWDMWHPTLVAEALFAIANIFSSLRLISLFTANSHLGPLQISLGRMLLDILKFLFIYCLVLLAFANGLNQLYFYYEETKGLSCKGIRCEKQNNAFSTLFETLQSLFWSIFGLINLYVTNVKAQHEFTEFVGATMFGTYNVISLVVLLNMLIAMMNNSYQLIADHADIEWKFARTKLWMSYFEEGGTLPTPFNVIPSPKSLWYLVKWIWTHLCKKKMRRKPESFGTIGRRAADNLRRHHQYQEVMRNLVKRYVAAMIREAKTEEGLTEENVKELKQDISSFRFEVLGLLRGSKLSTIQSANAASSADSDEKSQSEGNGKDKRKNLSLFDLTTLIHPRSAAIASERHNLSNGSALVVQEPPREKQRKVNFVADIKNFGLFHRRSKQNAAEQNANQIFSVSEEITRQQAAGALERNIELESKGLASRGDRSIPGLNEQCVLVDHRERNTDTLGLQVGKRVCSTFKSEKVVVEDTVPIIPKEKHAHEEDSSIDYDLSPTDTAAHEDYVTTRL
# [6] = biological target: Short transient receptor potential channel 4 (Mus musculus) (UniProt Q9QUQ5); assay: blockers of DAMGO-evoked TRPC4 calcium flux – cell-based, second round, Fluo4, HEK293 TRPC4beta/mu-opioid, 1 µM, confirmation (AID 2637;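 active = calcium signal ratio cut to more than 3 SD under the fully stimulated control mean yet still positive, in both repeats and the primary screen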); settings: at 1 µM; hits give high values
# [7] = biological target: Short transient receptor potential channel 4 (Mus musculus) (UniProt Q9QUQ5); assay: calcium entry via TRPC4 opening agents – cell-based, HEK293 TRPC4/mu-opioid, Fluo-4 calcium, dose response (AID 434937;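 active = primary screen activator hit with a dose response curve and TRPC4 channel activation at any tested dose; inactive = no activation, no dose response, or not a primary hit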)
# [8] = biological target: Short transient receptor potential channel 4 (Mus musculus) (UniProt Q9QUQ5); assay: potentiation of DAMGO-evoked TRPC4 calcium signal – cell-based, HEK293 TRPC4/mu-opioid, Fluo-4 calcium, EC20 DAMGO, dose response (AID 434941;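 active = earlier screen potentiator hit that boosts the TRPC4 ion channel at some dose, with a dose response; inactive = no potentiation, no dose response, or not a prior hit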;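 also: calcium entry triggered by an EC20 dose of DAMGO at the co-expressed mu-opioid receptor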)
# [9] = biological target: Short transient receptor potential channel 4 (Mus musculus) (UniProt Q9QUQ5); assay: block of DAMGO-driven TRPC4 calcium entry – cell-based, HEK293 TRPC4/mu-opioid, Fluo-4 calcium, dose response (AID 434942;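 active = primary screen inhibitor hit that blocks the TRPC4 channel at some tested dose, yielding a dose curve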)
# [10] = biological target: Short transient receptor potential channel 6 (Mus musculus) (UniProt Q61143); assay: TRPC6 blockade by TRPC4 inhibitor hits – cell-based, HEK293, membrane potential dye, duplicate, selectivity assay for TRPC4 inhibitor project, confirmation (AID 434948;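 active = active in primary screen and both duplicates, each dropping signal beyond three positive-control SD with fluorescence still positive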); settings: HEK293 TRPC6, membrane potential dye fluorescence, at 10 µM, stimulated with maximal-effect acetylcholine; hits give high values
# Chain of Short transient receptor potential channel 6 (Mus musculus) (Q61143 whole entry, looked up): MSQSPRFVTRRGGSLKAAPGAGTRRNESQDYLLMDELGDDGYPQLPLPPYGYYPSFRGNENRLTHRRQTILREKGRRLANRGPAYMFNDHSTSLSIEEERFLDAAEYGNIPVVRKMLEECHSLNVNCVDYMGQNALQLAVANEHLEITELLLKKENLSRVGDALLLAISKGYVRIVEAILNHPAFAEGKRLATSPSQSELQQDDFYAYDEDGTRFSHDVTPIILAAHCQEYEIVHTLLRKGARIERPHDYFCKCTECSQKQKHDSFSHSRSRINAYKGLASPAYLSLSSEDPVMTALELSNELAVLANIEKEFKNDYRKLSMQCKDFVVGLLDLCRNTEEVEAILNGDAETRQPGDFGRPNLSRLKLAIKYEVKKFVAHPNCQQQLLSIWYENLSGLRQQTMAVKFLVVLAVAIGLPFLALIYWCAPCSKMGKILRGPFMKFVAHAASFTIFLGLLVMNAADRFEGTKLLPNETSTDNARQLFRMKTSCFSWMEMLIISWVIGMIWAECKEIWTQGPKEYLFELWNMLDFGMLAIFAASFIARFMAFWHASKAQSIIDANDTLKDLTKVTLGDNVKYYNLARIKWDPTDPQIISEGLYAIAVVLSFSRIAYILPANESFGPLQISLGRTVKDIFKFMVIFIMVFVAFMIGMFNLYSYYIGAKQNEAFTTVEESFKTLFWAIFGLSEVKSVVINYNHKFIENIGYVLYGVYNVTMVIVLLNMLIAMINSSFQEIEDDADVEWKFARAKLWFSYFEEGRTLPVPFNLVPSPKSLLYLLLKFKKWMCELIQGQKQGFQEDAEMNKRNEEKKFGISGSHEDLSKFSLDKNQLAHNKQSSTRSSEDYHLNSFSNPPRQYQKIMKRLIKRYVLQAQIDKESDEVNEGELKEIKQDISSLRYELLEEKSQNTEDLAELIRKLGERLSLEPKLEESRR
# [11] = biological target: Short transient receptor potential channel 6 (Mus musculus) (UniProt Q61143); assay: TRPC6 opening by TRPC4 activator hits – cell-based, HEK293, membrane potential dye, duplicate, selectivity assay for TRPC4 activator project, confirmation (AID 434950;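 active = membrane potential signal rise above negative control mean plus 3 SD in both duplicates, also active in the earlier TRPC4 screen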); settings: HEK293 TRPC6, membrane potential fluorescence, at 10 µM; activation: hits give high values; outcome: activation
# [12] = biological target: Short transient receptor potential channel 6 (Mus musculus) (UniProt Q61143); assay: positive modulators of mouse TRPC6 channel – HEK293 cells, membrane potential dye, duplicate, selectivity assay for TRPC4 potentiator project, confirmation (AID 434952); settings: HEK293 TRPC6, membrane potential dye fluorescence, at 10 µM, maximal acetylcholine added after compound; hits give high values
# [13] = biological target: Short transient receptor potential channel 4 (Mus musculus) (UniProt Q9QUQ5); assay: calcium flux activators in TRPC4/5HT1a cells, counter-screen for TRPC4 activator project, cell-based, second counter screen, HEK293 TRPC4/5HT1a, Fluo-4 (AID 434977;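 active = calcium signal rise above buffer-control mean plus 5 SD in both duplicates, and also a hit in the primary screen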;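 as to activation: plate controls were assay buffer for no effect and maximal serotonin response for full effect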); settings: Fluo-4 calcium flux, at 10 µM; hits give high values
# [14] = serotonin-gated TRPC4 signal block – cell-based, second counter screen, HEK293 TRPC4/5HT1a, Fluo-4, counter-screen for TRPC4 inhibitor project, confirmation (AID 434978;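 active = primary screen active whose calcium signal fell more than 3 SD beyond the full-serotonin control mean in both duplicate plates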;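 also: serotonin given first at submaximal then at maximal dose after compound preincubation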); settings: Fluo-4 calcium flux, at 10 µM, serotonin added to trigger calcium flux; hits give high values
# [15] = tested on: TRPC4 (mouse), co-expressed with 5HT1a in HEK293; assay: enhancement of serotonin-evoked TRPC4 response – cell-based, second counter screen, HEK293 TRPC4/5HT1a, Fluo-4, counter-screen for TRPC4 potentiator project, confirmation (AID 434979;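 active = signal rise over 3 SD above mean of control wells given weak agonist, in both repeats and first screen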); settings: Fluo-4 calcium flux, at 10 µM, serotonin added at its EC20 dose; hits give high values
# [16] = nonspecific calcium rise without TRPC4 – cell-based, HEK293 mu-opioid receptor line, counter-screen for TRPC4 activator project, confirmation (AID 449723;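 active = hit in primary screen, with calcium signal over 5 SD above buffer well mean in both duplicates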;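 also: counter screen cells carry the mu-opioid receptor alone and lack TRPC4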); settings: HEK293 mu-opioid cells, Fluo-4 calcium fluorescence, at 10 µM; hits give high values
# [17] = nonspecific potentiation of DAMGO calcium response – cell-based, HEK293 mu-opioid receptor line, counter-screen for TRPC4 allosteric potentiator project, confirmation (AID 449724;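 active = calcium signal rise more than 3 SD above the low-dose agonist control mean, in both duplicate plates and the primary screen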); settings: HEK293 mu-opioid receptor cells, Fluo-4 calcium flux, at 10 µM, compound added before EC20 DAMGO stimulus; hits give high values
smiles,measurement,setting,value
CCOc1ccc(Nc2nc(Cc3nnc(SCC(=O)c4ccc(C)cc4)o3)cs2)cc1,outcome,[1],inactive
same,outcome,[2],inactive
same,outcome,[3],inactive
same,outcome,[4],inactive
same,outcome,[5],inactive
same,outcome,[6],inactive
same,outcome,[7],inactive
same,outcome,[8],inactive
same,outcome,[9],inactive
same,outcome,[10],inactive
same,outcome,[11],inactive
same,outcome,[12],inactive
same,outcome,[13],inactive
same,outcome,[14],inactive
same,potentiation,[15],8.2% (active)
same,outcome,[16],inactive
same,outcome,[17],inactive
CCN1C(=O)/C(=C/C=C2\N(CC)c3cc(S(=O)(=O)N(C)C)ccc3N2c2ccccc2)SC1=S,outcome,[1],inactive
same,outcome,[2],inactive
same,outcome,[3],inactive
same,potentiation,[4],13% (active)
same,outcome,[5],inactive
same,outcome,[6],inactive
same,outcome,[7],inactive
same,outcome,[8],inactive
same,outcome,[9],inactive
same,outcome,[10],inactive
same,outcome,[11],inactive
same,outcome,[12],inactive
same,outcome,[13],inactive
same,outcome,[14],inactive
same,potentiation,[15],24.9% (active)
same,outcome,[16],inactive
same,activation,[17],996% (active)
COC(=O)C1=C(C)NC2=C(C(=O)c3ccccc32)C1c1ccc(-c2ccc(C(=O)O)cc2)o1 (stereo unspecified),outcome,[1],inactive
same,outcome,[2],inactive
same,outcome,[3],inactive
same,outcome,[4],inactive
same,outcome,[5],inactive
same,outcome,[6],inactive
same,outcome,[7],inactive
same,outcome,[8],inactive
same,outcome,[9],inactive
same,outcome,[10],inactive
same,outcome,[11],inactive
same,outcome,[12],inactive
same,outcome,[13],inactive
same,outcome,[14],inactive
same,outcome,[15],inactive
same,outcome,[16],inactive
same,activation,[17],1780% (active)
CCN1CCN(C(=O)c2cc(-c3ccc(Cl)s3)nc3ccccc23)CC1,outcome,[1],inactive
same,outcome,[2],inactive
same,outcome,[3],inactive
same,potentiation,[4],148% (active)
same,outcome,[5],inactive
same,outcome,[6],inactive
same,outcome,[7],inactive
same,outcome,[8],inactive
same,outcome,[9],inactive
same,outcome,[10],inactive
same,outcome,[11],inactive
same,outcome,[12],inactive
same,outcome,[13],inactive
same,outcome,[14],inactive
same,potentiation,[15],37% (active)
same,outcome,[16],inactive
same,outcome,[17],inactive
O=C(Cc1ccccc1)Nc1cccc(NC(=O)c2cccs2)c1,outcome,[1],inactive
same,outcome,[2],inactive
same,outcome,[3],inactive
same,outcome,[4],inactive
same,outcome,[5],inactive
same,outcome,[6],inactive
same,outcome,[7],inactive
same,outcome,[8],inactive
same,outcome,[9],inactive
same,outcome,[10],inactive
same,outcome,[11],inactive
same,outcome,[12],inactive
same,outcome,[13],inactive
same,outcome,[14],inactive
same,outcome,[15],inactive
same,outcome,[16],inactive
same,outcome,[17],inactive
CC(=O)c1ccc(N2CCN(C(=O)CCS(=O)(=O)c3ccc4c(c3)NC(=O)CS4)CC2)cc1,outcome,[1],inactive
same,outcome,[2],inactive
same,outcome,[3],inactive
same,outcome,[4],inactive
same,outcome,[5],inactive
same,outcome,[6],inactive
same,outcome,[7],inactive
same,outcome,[8],inactive
same,outcome,[9],inactive
same,outcome,[10],inactive
same,outcome,[11],inactive
same,outcome,[12],inactive
same,outcome,[13],inactive
same,outcome,[14],inactive
same,potentiation,[15],20.9% (active)
same,outcome,[16],inactive
same,outcome,[17],inactive
CCn1c(C)nc2cc(C(=O)N/N=C/c3cccc(O)c3O)ccc21,outcome,[1],inactive
same,outcome,[2],inactive
same,potentiation,[3],79% (active)
same,potentiation,[4],50% (active)
same,outcome,[5],inactive
same,outcome,[6],inactive
same,outcome,[7],inactive
same,outcome,[8],inactive
same,outcome,[9],inactive
same,outcome,[10],inactive
same,outcome,[11],inactive
same,outcome,[12],inactive
same,outcome,[13],inactive
same,outcome,[14],inactive
same,potentiation,[15],23% (active)
same,outcome,[16],inactive
same,outcome,[17],inactive
CC(=O)c1c(O)c(C)c(O)c2c1OC1=CC(=O)C(C(C)=O)C(=O)[C@@]12C (stereo partly specified),activation,[1],246% (active)
same,outcome,[2],inactive
same,outcome,[3],inactive
same,outcome,[4],inactive
same,outcome,[5],inactive
same,outcome,[6],inactive
same,outcome,[7],inactive
same,outcome,[8],inactive
same,outcome,[9],inactive
same,outcome,[10],inactive
same,outcome,[11],inactive
same,outcome,[12],inactive
same,activation,[13],20.7% (active)
same,outcome,[14],inactive
same,outcome,[15],inactive
same,activation,[16],43.3% (active)
same,outcome,[17],inactive
